DAX1 inh-1: DAX1 (NR0B1) inhibitors, primary screen, cell-based, HEK293, Gal4-DAX1, luciferase luminescence. 340,000 tested, 0.99% active. inhibition, % at 6.75 µM. Nuclear receptor subfamily 0 group B member 1 (Homo sapiens), P51843. HEK293 Gal4-DAX1 luciferase reporter;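 active means inhibition above the mean over all tested compounds plus 3 SD, cut at about 4.2% in these data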;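 further: inhibition shows as a rise in luminescence from relieved DAX1 repression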
hcDAF-12 act: H. contortus DAF-12 nuclear receptor activators, primary screen, cell-based, luminescence, HEK293, lit1-tk-luc reporter; activation, % at 6.8 µM; HEK293 hcDAF-12 lit1-tk-luc reporter; 0% DMSO, 100% Δ7-dafachronic acid; 370,000 tested, 1.4% active; AID 652067, 2013;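 active means activation above the mean of all tested compounds plus 3 SD, cut at about 5.5% in these data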
SMARCA2 act: SMARCA2 (BRM) function activators, primary screen, cell-based, luminescence, high throughput; MG213 cells, MMTV-luciferase reporter, dexamethasone, overnight; activation, % at 9.1 µM; 370,000 tested, 1% active; AID 652017, 2013; in the data active means activation above about 7.8%
ssDAF12 agonist: S. stercoralis DAF-12 nuclear receptor activators, primary screen, cell-based, luminescence, HEK293, GRIP1 co-expression, lit1-tk-luc. Nuclear hormone receptor DAF-12 (Strongyloides stercoralis). HEK293 ssDAF-12/GRIP1 lit1-tk-luc reporter; % of 3 µM dafachronic acid response. activation, % at 6.8 µM. 370,000 tested, 1% active. AID 652126, 2013;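 active means activation above the mean over all tested compounds plus 3 SD, cut at about 0.9% in these data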
hgDAF12 agonist: H. glycines DAF-12 receptor agonists, primary screen, cell-based, luminescence, HEK293, GAL4 fusion, UAS-luciferase; 370,000 tested, 1.8% active; HEK293 GAL4-hgDAF12 UAS-luciferase reporter, agonist luminescence; normalized to butyrate control; AID 687014, 2013; activation, % at 6.8 µM;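 active means activation above a cutoff set at the mean of all screened compounds plus 3 SD, cut at about 10% in these data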
DAX1 inh-2: DAX1 (NR0B1) inhibitors on StAR promoter, primary screen, cell-based, luminescence, SF-1 (NR5A1), full-length DAX-1. HEK293T StAR-luciferase reporter, SF-1/DAX-1 repression relief. 370,000 tested, 1.1% active. inhibition, % at 6.8 µM. AID 652010, 2013;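 active means inhibition above the mean over all tested compounds plus 3 SD, cut at about 3.6% in these data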;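 further: higher inhibition means more luminescence from relief of DAX-1 repression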
LXRb hcDAF ctr: LXR agonists, Gal4 luciferase reporter, confirmation, counter-screen for hcDAF-12 agonist project, cell-based, luminescence, HEK293, H. contortus campaign; activation, % at 6.8 µM; shares compounds with hcDAF-12 act; 3,400 tested, under 10 active; HEK293 Gal4-LXR tk-luc reporter, 24 h; normalized: DMSO 0%, positive control 100%;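 active means mean percent activation of the reporter above a cutoff set as the average over tested compounds plus their standard deviation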
Target sequence (P55055 whole entry, looked up, the tested form may be a part): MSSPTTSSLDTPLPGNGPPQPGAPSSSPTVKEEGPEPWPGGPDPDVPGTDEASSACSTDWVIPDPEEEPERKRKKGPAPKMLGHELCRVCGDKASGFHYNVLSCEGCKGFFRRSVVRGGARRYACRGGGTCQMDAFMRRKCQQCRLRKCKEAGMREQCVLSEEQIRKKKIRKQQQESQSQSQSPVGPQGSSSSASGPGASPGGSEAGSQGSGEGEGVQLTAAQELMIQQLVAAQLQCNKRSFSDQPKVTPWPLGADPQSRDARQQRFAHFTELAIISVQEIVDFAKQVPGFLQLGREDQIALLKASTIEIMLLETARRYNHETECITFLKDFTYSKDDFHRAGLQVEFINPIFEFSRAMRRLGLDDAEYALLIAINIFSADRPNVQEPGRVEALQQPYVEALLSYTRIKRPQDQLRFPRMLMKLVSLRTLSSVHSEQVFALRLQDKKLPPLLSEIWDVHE
hcDAF12 conf: H. contortus DAF-12 receptor agonists, confirmation, cell-based, luminescence, HEK293, lit1-tk-luc, triplicate; activation, % at 6.8 µM; HEK293 hcDAF-12 lit1-tk-luc reporter; % of Δ7-dafachronic acid response; 3,400 tested, 61% active; shares compounds with hcDAF-12 act;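 active means mean activation across triplicate tests above the threshold derived from the earlier primary screen, cut at about 5.5% in these data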
Of the large screens only hits and unclear results are named; the others gave an inactive call (follow-up assays come after a bar, where shown). This is a sample that favours compounds with a hit; in the whole collection about 4.8% have one here.

Nc1nn2cc(-c3ccc(Br)cc3)nc2c2ccccc12	hcDAF-12 act 11, ssDAF12 agonist 1.6 | LXRb hcDAF ctr inactive | hcDAF12 conf 14
N#CC(C(=O)CCN1C(=O)C2CC=CCC2C1=O)c1nc2ccccc2[nH]1 (stereo not given)	none
COc1ccc(-c2cc3ccccc3n2CC(O)Cn2nc(C)cc2C)cc1 (stereo not given)	none
CCOC(=O)c1c(NC(=O)COC(=O)c2ccc(NC(=O)CC#N)cc2)sc(C(=O)NC)c1C	none
CC(=O)Nc1ccccc1Oc1ccccc1	none
COc1ccccc1-c1nnc(SCc2nc3ccccc3s2)n1C	hcDAF-12 act 8.6 | LXRb hcDAF ctr inactive | hcDAF12 conf inactive
S=C(Nc1ccc(Cl)cc1Cl)Nc1ccccc1Oc1ccccc1	none (no result: hcDAF-12 act, SMARCA2 act, ssDAF12 agonist, hgDAF12 agonist, DAX1 inh-2)
COc1ccc(OC)c(NC(=O)COC(=O)/C=C/c2ccccc2Cl)c1	hcDAF-12 act 7.1 | LXRb hcDAF ctr inactive | hcDAF12 conf inactive
Cc1ccc(N/N=C2\CS(=O)(=O)N(C)c3ccsc32)cc1	DAX1 inh-1 10.7, hcDAF-12 act 10.1, ssDAF12 agonist 1.2 | LXRb hcDAF ctr inactive | hcDAF12 conf 8.7
CC1CCCC(C)N1C(=O)c1cc(-c2ccc3c(c2)OCO3)on1 (stereo not given)	hcDAF-12 act 6.6, hgDAF12 agonist 11 | LXRb hcDAF ctr inactive | hcDAF12 conf inactive
c1cncc(-c2nc3ccccc3[nH]2)c1	none
CCCC(=O)N1N=C(c2ccccc2)CC1c1cn(C)c2ccccc12 (stereo not given)	hcDAF-12 act 8.1 | LXRb hcDAF ctr inactive | hcDAF12 conf inactive
CCCCON1C(=O)c2cccc3cccc(c23)C1=O	hcDAF-12 act 9.6 | LXRb hcDAF ctr inactive | hcDAF12 conf 7.4
O=S(=O)(Nc1ccccn1)c1ccc(Cl)cc1	none
CC1(C)CC(=O)C2=C(C1)Nc1ccccc1S2	none
c1ccc(CSc2cc3ccccc3[nH]2)cc1	hcDAF-12 act 10.1 | LXRb hcDAF ctr inactive | hcDAF12 conf 10.6
COc1cc(/C=C/C(=O)OCC(=O)NCCc2ccccc2)cc(OC)c1OC	none
Cn1c(SCc2nc3ccccc3s2)nnc1-c1cccs1	hcDAF-12 act 7.1, ssDAF12 agonist 1.5 | LXRb hcDAF ctr inactive | hcDAF12 conf inactive
COc1ccc(CC(=O)Nc2ccc(-c3cn4ccccc4n3)cc2)cc1OC	none
O=C(Nc1ccc(Cl)cc1)OCC12COCN1COC2	none (no result: DAX1 inh-1)
Cc1cccc(/C(N)=N/OC(=O)c2ccc(F)cc2)c1	hcDAF-12 act 7.2, hgDAF12 agonist 12.6 | LXRb hcDAF ctr inactive | hcDAF12 conf inactive
Oc1[nH]c2ccccc2c1N=Nc1ccccc1	hcDAF-12 act 13 | LXRb hcDAF ctr inactive | hcDAF12 conf 14
COc1ccccc1NCC(=O)Nc1cc(S(=O)(=O)N2CCOCC2)ccc1N1CCOCC1	none
Cc1ccc2oc(/N=C(\N)NC(=O)C3CC3)nc2c1	hcDAF-12 act 6.6 | LXRb hcDAF ctr inactive | hcDAF12 conf 7.0
